# An excerpt weighted towards active compounds, which were near 10% of everything screened.
# 3T3 cytotox = Cytotoxic Profiling in NIH 3T3 Cell Line of Diverse Libraries Using Quantitative High-Throughput Screening; NIH 3T3 viability, CellTiter-Glo ATP luminescence, 48-72 h; Potency, µM (titrated, usually from 96.7 µM), most hits filed as inhibitors; 94,000 compounds, 4.3% hits; AID 1345082, 2018; note: nearly all actives have a fitted effect of over 55% in size
#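 First NIH 3T3 cells are plated at 400 cells/well; next compound is pinned in; then plates incubate 48 or 72 hr at 37 °C; finally CellTiter-Glo is added and luminescence read after 10 min.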
# GPT2 inh = Primary qHTS assay for inhibitors of Glutamate pyruvate transaminase 2 (GPT2); Potency, µM (doses to about 57.7 µM), most hits filed as inhibitors; Alanine aminotransferase 2 (Homo sapiens), Q8TD30; Recombinant GPT2, coupled pyruvate oxidase/HRP Amplex Red fluorescence; 100,000 compounds, 0.25% hits; note: nearly all actives have a fitted effect of over 60% in size
#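 GPT2 10ng/uL, a-KG 250uM, L-Ala 2mM, HEPES pH7.5 + 0.0001% Tween; 30 min RT. Then Amplex mix (PO/HRP/ThPP), 30 min RT dark, fluorescence. AOA 50uM used as positive control.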
# FLuc inh = Firefly luciferase inhibition profiling of diverse chemical library using quantitative high-throughput screening. Luciferin 4-monooxygenase (Photinus pyralis), P08659. Potency, µM (highest dose often 115 µM), actives largely listed as inhibitors. 76,000 compounds, 2.5% hits. purified P. pyralis luciferase, luminescence, biochemical; note: nearly all actives have a fitted effect of over 65% in size
#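 Cell-free enzyme assay, 10nM P. pyralis luciferase, luciferin and ATP each at 10uM. Inhibition profiled over a 6-point titration, read as luminescence.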
# NPR1 antag = Natriuretic polypeptide receptor (hNpr1) antagonism - Primary qHTS; HEK293 hNpr1 GloSensor cGMP, ANP-stimulated luminescence; Potency, µM (doses to about 46.3 µM), most hits filed as inhibitors; 76,000 compounds, 1.6% hits; AID 1347048, 2019; calls by dose curve; note: nearly all actives have a fitted effect of over 60% in size
#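 Compound pre-incubated 30 min at room temperature on GloSensor-loaded HEK293 cells stably carrying hNpr1 and the pGS-40F cGMP biosensor. Stimulation uses hNppA at 0.1 nM final; luminescence is taken at baseline and 20 min post-agonist.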
# HEK293 tox = Cytotoxic Profiling in HEK 293 Cell Line of Diverse Libraries Using Quantitative High-Throughput Screening; AID 1345083, 2018; Potency, µM (top dose mostly 115 µM), usual class: inhibitors; HEK 293 viability, ATP luminescence (CellTiter-Glo), 48-72 h; 94,000 compounds, 6.6% hits; note: nearly all actives have a fitted effect of over 60% in size
#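 HEK 293 cells at 250 cells/well were exposed to compounds by pintool transfer for 48 or 72 hr at 37 degree Celsius, 5% CO2. Viability was read as ATP-coupled luminescence with CellTiter-Glo after 10 min at room temperature.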
# Npr1 antag conf = Natriuretic polypeptide receptor (hNpr1) antagonism - Confirmation; shares compounds with NPR1 antag; HEK293 hNpr1 cGMP GloSensor luminescence, ANP-stimulated; Potency, µM (highest dose often 57.6 µM), most hits filed as inhibitors; 1,400 compounds, 76% hits; AID 1347044, 2019; calls by dose curve; note: nearly all actives have a fitted effect of over 70% in size
# NPR2 antag = Natriuretic polypeptide receptor (hNpr2) antagonism - Subtype selectivity assay | shares compounds with NPR1 antag | HEK293 hNpr2 GloSensor cGMP luminescence, CNP-stimulated | 1,400 compounds, 67% hits | Potency, µM (series often up to 57.6 µM), hits mostly inhibitors; calls by dose curve; note: nearly all actives have a fitted effect of over 70% in size
# FLuc counter = Natriuretic polypeptide receptor (hNpr1) antagonism - Confirmation firefly luciferase (FLuc) inhibition counterscreen. Potency, µM (top dose mostly 57.6 µM), actives largely listed as inhibitors. 1,400 compounds, 0.7% hits. AID 1347047, 2019. shares compounds with NPR1 antag. purified FLuc enzyme, luminescence, Km substrate
# GloSensor ctrl = Natriuretic polypeptide receptor (hNpr1) antagonism - Counterscreen GloSensor control cell line. shares compounds with NPR1 antag. HEK293 GloSensor cGMP, SNP-stimulated, luminescence. Potency, µM (highest dose often 57.6 µM), most hits filed as inhibitors. 1,400 compounds, 69% hits; calls by dose curve; note: nearly all actives have a fitted effect of over 70% in size
# Numbers stand for hits; 0 = inactive; ? = inconclusive; - = not tested or not shown; [ ] = dose if it differs, or a comment. Unless noted, calls come from the whole dose curve; as a rule, active = well fitted curve in the direction sought with a large enough effect; inconclusive = small, poorly fitted or top-dose-only effect, or another doubt; inactive = no such curve, though single readings can be large; an effect the other way counts as inactive or inconclusive.
SMILES,3T3 cytotox,GPT2 inh,FLuc inh,NPR1 antag,HEK293 tox,Npr1 antag conf,NPR2 antag,FLuc counter,GloSensor ctrl
O=C(NC1CCN(c2cc(-c3ccccc3)[nH]n2)CC1)c1cc(Cl)ccc1F,?,0,0,0,?,0,0,0,0
CN(Cc1cccnc1)c1ccc2ncc(Nc3ccc(C(F)(F)F)cc3)n2n1,?,0,0,25.1µM,44.7µM,22.2µM,31.4µM,0,22.2µM
CCOC(=O)c1ccc(NC(=O)Cn2c(N3CCC(C)CC3)nc(C)cc2=O)cc1,?,0,0,14µM,?,22µM,19µM,0,22µM
CC(=O)Nc1ccc(C(=O)N2CCC3(CC2)N=C(c2ccc(Cl)cc2)NO3)cc1,0,0,0,?,?,22µM,?,0,22µM
CCOC(=O)C1=C(C)N=C2SC=C(CC(=O)NCc3ccco3)N2C1c1ccccc1Cl (stereo not given),0,0,0,11.2µM,?,?,?,0,0
O=C(Cc1c[nH]c2ccccc12)N1CCCN(c2cc(-c3ccc(Br)cc3)[nH]n2)CC1,35.5µM,?,0,15.8µM,?,24.3µM,27.3µM,0,27.3µM
O=C(CCc1ccccc1)N1CC(Oc2ccc(-c3noc(C4CC4)n3)cc2)C1,?,0,0,14µM,28µM,15µM,17µM,0,15µM
Cc1ncsc1CN1CCC2(CC1)CC(CC(=O)NC1CC1)CCO2 (stereo not given),0,0,0,0,0,-,-,-,-
COc1cccc(NC(=O)c2cnc3c(c2)N(C(=O)Cc2ccc(C(C)C)cc2)CCC3)c1,?,0,0,11.2µM,22.4µM,19.3µM,19.3µM,0,17.2µM
COc1ccc(Cl)cc1NC(=O)Cn1c(N2CCC(C)CC2)nc(C)cc1=O,?,0,0,11µM,45µM,19µM,19µM,0,15µM
O=C(Nc1c(Cl)cncc1Cl)c1ccc(OC(F)F)c(OCC2CC2)c1,-,0,-,-,-,-,-,-,-
CN(C)C(=O)c1ccnc(-c2nnc3ccc(Nc4ccc(F)c(Cl)c4)nn23)c1,?,0,0,0,0,-,-,-,-
CN(C)c1ccc(C(=O)N2CCC3(CC2)N=C(c2ccc(Br)cc2)NO3)cc1,0,0,0,11µM,?,19µM,22µM,0,15µM
CC1=C[C@@H](CNCc2ccc(F)cc2)[C@H](C(C)C)C[C@H]1Cc1nnc(C)o1,?,0,0,0,?,-,-,-,-
O=C(C[C@@H]1CCNC[C@@H]1Cc1cc(CN2CCOCC2)on1)N1CCN(c2ccccc2)CC1,0,0,0,0,0,-,-,-,-
CCNC(=O)CC1=CSC2=NC(C)=C(C(=O)Nc3ccccc3)C(c3ccc(F)cc3)N12 (stereo not given),0,0,0,?,?,?,0,0,0
Cc1nn2c(c1-c1ccccc1OCc1ccccc1)N(CC1CC1)CCC2,?,0,0,7.08µM,?,6.27µM,31.4µM,0,5.59µM
CC(=O)N1CCN(C(=O)c2cc(-c3ccsc3)nc3c2cnn3C)CC1,0,0,-,-,0,-,-,-,-
CN(C)C[C@H]1O[C@H](Cc2cc(-c3cccc(O)c3)on2)CC[C@@H]1O,0,0,0,28.2µM,0,?,0,0,?

# Compound activity (PubChem BioAssay)
